According to PubChem BioAssay (NCATS):
Results filed as inconclusive are left out. A number with no mark means an inactive call. Active and inactive are the calls of the source. The call rests on the fitted dose curve; in most records, active means well fitted cell-killing curve with a large enough effect; inconclusive means small, poorly fitted or top-dose-only effect; inactive means flat fitted curve, though single readings scatter.

Experiment: Cell Viability - LYMP2-016 (AID 984);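 further: cells exposed to compound for 24 hours at 37 °C; on the % scale 0 is the no-effect control and ±100 the full control effect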
Conditions: LYMP2-016 lymphoblastoid cell viability, qHTS; series mostly up to 92.2 µM; activity change, negative = cytotoxicity: at the top concentration
How it was run: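 Human lymphoblastoid cells (LYMP2-016), 2500/well in complete medium, preincubated 5 hr at 37 C, then compound-treated 24 hr at 37 C. Intracellular ATP read by CellTiter-Glo luminescence after 30 min at room temperature; AC50 from Hill-equation concentration-response fits.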
Further: nearly all actives have a fitted effect of over 55% in size.

Row | SMILES | activity change, negative = cytotoxicity [%] | outcome
1 | CC(C)NC(C)C | -1.08 | 
2 | CCC(C)(C)c1ccc(O)cc1 | -2.19 | 
3 | CCCC(C)(COC(N)=O)COC(N)=O | 0.667 | 
4 | O=P1(N(CCCl)CCCl)NCCCO1 (stereo not given) | -0.232 | 
5 | COP(=S)(OC)Oc1ccc(SC)c(C)c1 | 4.76 | 
6 | COC(=O)C(c1ccccc1)C1CCCCN1 (stereo not given) | -19.3 | 
7 | CC(C)c1cccc(C(C)C)c1O | -3.26 | 
8 | Clc1ccc(C(c2ccc(Cl)cc2)C(Cl)(Cl)Cl)cc1 | -10.8 | 
9 | C[C@]1(O)CC[C@H]2[C@@H]3CCC4=CC(=O)CC[C@]4(C)[C@@]3(F)[C@@H](O)C[C@@]21C | 3.08 | 
10 | COc1cc(OC)c(OC)cc1C=O | -1.44 | 
11 | Nc1ccccc1 | -2.6 | 
12 | C[C@]12CCC(=O)C=C1CC[C@@H]1[C@@H]2CC[C@@]2(C)[C@H]1CC[C@]2(C)O | -16.2 | 
13 | Oc1ccc(Cl)cc1 | -8.02 | 
14 | C[C@]12CCC(=O)C=C1CC[C@@H]1[C@@H]2CC[C@]2(C)C(=O)CC[C@@H]12 |  | inactive
15 | NCCc1ccc(O)cc1 | -1.96 | 
16 | CCOC(=O)CC(SP(=S)(OC)OC)C(=O)OCC (stereo not given) | -5.13 | 
17 | Nc1ccccc1C(=O)O | -2.14 | 

Experiment: Cell Viability - LYMP2-020 (AID 986);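 further: cells exposed to compound for 24 h at 37 °C; plate controls were DMSO only for no effect and tetraoctylammonium bromide at 92 µM for full effect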
Conditions: series mostly up to 92.2 µM; activity change, negative = viability loss: at the top concentration
How it was run: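 Acute cytotoxicity in a human lymphoblastoid line is scored as a concentration-dependent fall in cellular ATP after 24 hr at 37 C in complete medium. The positive control is tetraoctylammonium bromide, and potency is given as Hill-fit AC50.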

Row | SMILES | activity change, negative = viability loss [%] | outcome
18 | CC(C)NC(C)C | 11.2 | 
19 | CCC(C)(C)c1ccc(O)cc1 | -10.8 | 
20 | CCCC(C)(COC(N)=O)COC(N)=O | 1.5 | 
21 | O=P1(N(CCCl)CCCl)NCCCO1 (stereo not given) | -6.25 | 
22 | COP(=S)(OC)Oc1ccc(SC)c(C)c1 | -1.04 | 
23 | COC(=O)C(c1ccccc1)C1CCCCN1 (stereo not given) | -11.5 | 
24 | CC(C)c1cccc(C(C)C)c1O | 7.68 | 
25 | Clc1ccc(C(c2ccc(Cl)cc2)C(Cl)(Cl)Cl)cc1 | 5.37 | 
26 | C[C@]1(O)CC[C@H]2[C@@H]3CCC4=CC(=O)CC[C@]4(C)[C@@]3(F)[C@@H](O)C[C@@]21C | 6.17 | 
27 | COc1cc(OC)c(OC)cc1C=O | 3.82 | 
28 | Nc1ccccc1 | -9.21 | 
29 | C[C@]12CCC(=O)C=C1CC[C@@H]1[C@@H]2CC[C@@]2(C)[C@H]1CC[C@]2(C)O | -17.9 | 
30 | CN1C[C@H](C(=O)N[C@]2(C)O[C@@]3(O)[C@@H]4CCCN4C(=O)[C@H](Cc4ccccc4)N3C2=O)C=C2c3cccc4[nH]cc(c34)C[C@H]21 | -19.3 | 
31 | Oc1ccc(Cl)cc1 | -2.44 | 
32 | C[C@]12CCC(=O)C=C1CC[C@@H]1[C@@H]2CC[C@]2(C)C(=O)CC[C@@H]12 |  | inactive
33 | NCCc1ccc(O)cc1 | -7.04 | 
34 | CCOC(=O)CC(SP(=S)(OC)OC)C(=O)OCC (stereo not given) | -7.55 | 
35 | Nc1ccccc1C(=O)O | 4.03 | 
